# From PubChem
# A selection: hits, their analogues and other compounds. The true share with any hit is near 19%.
# TDP1 cell CPT = growth inhibition of DT40 Tdp1-/-;hTDP1 cells with camptothecin (screen for TDP1 inhibitors). actives 12% (n = 420,000). Potency, µM (titrated, usually from 46.2 µM), for the others: at the highest dose activity change, negative = growth inhibition, actives largely listed as inhibitors. AID 686979. chicken DT40 Tdp1-/-;hTDP1 cells + 20 nM CPT, ATP luminescence, 48 h; note: potency is the fitted concentration of half-maximal effect; nearly all actives have a fitted effect of over 55% in size
#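 Cell growth measured by CellTiter-Glo luminescence after a minimum 48 h, 37 C compound exposure with 20 nM CPT in Tdp1-knockout DT40 cells stably expressing hTDP1, seeded 400/well; qHTS titration format.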
# HT1080 IDH1KD tx = HT-1080 IDH1 knockdown cell toxicity (counter line); actives 2% (n = 360,000); HT-1080 IDH1 knockdown viability, ATP luminescence, 48 h; Potency, µM (top dose mostly 46.1 µM), for inactives: top-dose activity, negative = toxicity, hits mostly cytotoxic; AID 686971;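 note: potency is the fitted concentration of half-maximal effect; 0% = DMSO wells and -100% = cell-free medium wells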
#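 % activity derives from luminescence (CellTiter-Glo), normalised to DMSO and no-cell wells. HT-1080-IDH1KD cells, 750/well, had 48 h compound exposure at 37 °C.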
# TDP1 cell noCPT = qHTS for Inhibitors of human tyrosyl-DNA phosphodiesterase 1 (TDP1): qHTS in cells in absence of CPT; actives 15% (n = 420,000); DT40 Tdp1-/- hTDP1 cells, no CPT, ATP luminescence, 48 h; Potency, µM (highest dose often 46.2 µM), without a hit: at the highest dose activity change, negative = growth inhibition, hits mostly inhibitors; note: potency is the fitted concentration of half-maximal effect; nearly all actives have a fitted effect of over 55% in size
#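 Chicken DT40 Tdp1-/- cells complemented with human TDP1, screened without camptothecin (DMSO vehicle only), 400 cells/well. Compounds pin-transferred, cells incubated at 37 °C for at least 48 hr. Growth read as ATP-dependent luminescence (CellTiter-Glo, 30 min at RT).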
# IL-1B inflam inh = inhibitors of inflammasome signaling (IL-1 beta secretion) | THP-1 LPS/ATP IL-1B secretion, AlphaLISA, 16 h; hits give low values | activity change, % at 57.5 µM | actives 4.7% (n = 360,000) | AID 743279; in the data active = activity change below about -50%; inconclusive = mostly about -30% to -49%
#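 THP-1 cells pretreated 1 hr with compounds (up to 57.5 uM final), then stimulated with LPS (250 ng/mL final) plus ATP (1.25 mM final); secreted IL-1B measured by AlphaLISA after 16 hr, decreased signal indicating inhibition.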
# ELG1 repair inh = inhibitors of ELG1-dependent DNA repair in HEK293T cells; HEK293T ELG1-luciferase reporter, luminescence, 16 h; DNA damage induced by 5-fluorouridine; Potency, µM (doses to about 46.1 µM), without a hit: at the highest dose activity change, negative = inhibition, most hits filed as inhibitors; actives 2.3% (n = 330,000); note: potency is the fitted concentration of half-maximal effect; nearly all actives have a fitted effect of over 55% in size
#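 In this reporter screen, reduction of luminescence relative to DMSO vehicle indicated activity. Compounds and 5-fluorouridine were added together to 2,000 cells per well, incubated for 16 hr at 37 °C, then developed with ONE-Glo.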
# HT1080-NT tox = kills 2HG-producing HT-1080-NT fibrosarcoma cells. HT-1080-NT fibrosarcoma viability, CellTiter-Glo ATP luminescence, 48 h. Potency, µM (titrated, usually from 46.1 µM), without a hit: top-dose activity, negative = less viability, actives largely listed as cytotoxic. actives 1.6% (n = 360,000);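 note: NT is the 2HG producing partner of a matched IDH1 knockdown line; potency is the fitted concentration of half-maximal effect; 0% = DMSO-treated cells and -100% = media-only wells without cells; nearly all actives have a fitted effect of over 55% in size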
#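 Toxicity toward the 2HG-producing NT line was scored as %Activity, normalised to DMSO and no-cell wells, from CellTiter-Glo luminescence after 48 hours' treatment.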
# * hit, by the source's call; i = inactive; ? = inconclusive; . = no result given. Unless noted, calls come from the whole dose curve; as a rule, active = well fitted curve in the direction sought with a large enough effect; inconclusive = small, poorly fitted or top-dose-only effect, or another doubt; inactive = no such curve, though single readings can be large; an effect the other way counts as inactive or inconclusive. Unless noted, % is set by controls: 0 for no effect and ±100 for the full control effect.
SMILES,TDP1 cell CPT,HT1080 IDH1KD tx,TDP1 cell noCPT,IL-1B inflam inh,ELG1 repair inh,HT1080-NT tox
O=C(CN1CCCCC1)Nc1ccc(S(=O)(=O)c2ccc(NC(=O)CN3CCCCC3)cc2)cc1,16µM*,0%,13µM*,11,.,-1%
O=C(COc1ccc2ccc(=O)oc2c1)Nc1ccc(CCO)cc1,-7%,11%,-5%,6,15%,2%
COc1cc(NS(=O)(=O)c2cc3c(cc2C)N(C)CCO3)cc(OC)c1OC,21µM*,.,15µM*,.,.,.
COc1ccc(-c2onc(C)c2C)cc1S(=O)(=O)N(C)Cc1ccccc1,21µM*,.,23µM*,.,.,.
CN(CC(=O)Nc1cccc(F)c1)C(=O)c1cc(-c2ccccc2)nc2ccccc12,?,-12%,?,-24,?,-9%
N#CC1=C(N)Oc2n[nH]c(-c3ccccc3)c2C1c1ccsc1 (stereo not drawn),?,-2%,12µM*,40,?,-2%
CCOC(=O)c1scc(-c2ccc(C)cc2)c1S(=O)(=O)Nc1cc(OC)ccc1OC,9.2µM*,.,3.7µM*,.,.,.
Cc1[nH]c2ccccc2c1/C=N/NC(=O)c1cc(-c2ccncc2)nc2ccccc12,5.8µM*,4.6µM*,5.2µM*,0,?,?
CCCS(=O)(=O)NC(=O)C1(C)CCCN(C(=O)c2cc(F)ccc2C)C1 (stereo not drawn),-3%,?,-8%,0,.,27%
CN1CCN(C(=O)C2CCCN(S(=O)(=O)c3ccccc3)C2)CC1 (stereo not drawn),-3%,3%,0%,0,?,15%
CCOC(=O)C1(C)C=C(Nc2ccc(C(N)=O)cc2)C(=O)N1c1ccccc1 (stereo not drawn),?,.,-12%,.,.,.
CC(C)CCn1cnc2c(oc3nc4c(cc32)CCCC4)c1=O,?,0%,21µM*,?,?,3%
CCCCn1c(SCC(=O)NC2CC2)nc2ccccc2c1=O,3%,0%,5%,-4,?,1%
O=C(c1ccco1)N1CCCN(Cc2nc(-c3ccc4c(c3)OCO4)no2)CC1,-10%,-1%,16µM*,4,6%,-17%
CC(C)(C)c1cc(Cl)ccc1OCCOCCN1CCCC1,?,18µM*,13µM*,-75*,-12%,15µM*
CC(CCc1ccccc1)NS(=O)(=O)c1ccccc1Cl (stereo not drawn),?,-11%,-28%,6,1%,-2%
O=S1(=O)N[C@H](Cc2ccccc2)COc2cccc(N3CCN(Cc4ccccc4F)CC3)c21,?,?,?,0,.,?
CCCOc1ccc(C(=O)NCC(c2cccs2)N(C)C)cc1OC (stereo not drawn),?,-3%,-11%,-1,6%,3%
COc1ccccc1N(C(=O)c1ccncc1)c1nc(-c2ccc([N+](=O)[O-])cc2)cs1,16µM*,-19%,16µM*,0,?,-6%
CC(C)(O)[C@H](O)Cc1cc2ccc(=O)oc2cc1O[C@@H]1O[C@H](CO)[C@@H](O)[C@H](O)[C@H]1O,-11%,2%,-6%,-19,7%,-1%
CC1=C(C(=O)N2CCOCC2)CC(CC(=O)NCC2CCCCC2)C(=O)N1CCC1=CCCCC1 (stereo not drawn),?,-4%,?,-24,.,2%
COc1ccccc1CN1C(=O)CN(C2CCCCCC2)C(=O)C1c1ccc(C)cc1 (stereo not drawn),16µM*,.,21µM*,.,.,.
Cc1ccc(Cl)cc1-n1ncc2c(Nc3cccc(C)c3C)ncnc21,16µM*,.,16µM*,.,.,.
COc1ccc(/C=C2/SC(=O)NC2=O)cc1,?,-9%,-26%,-29,?,-9%
CCCN(CCC)S(=O)(=O)c1ccc(C(=O)Nc2nnc(-c3cc(OC)cc(OC)c3)o2)cc1,5.8µM*,?,4.6µM*,4,1.5µM*,?
SMILES,TDP1 cell CPT,HT1080 IDH1KD tx,TDP1 cell noCPT,IL-1B inflam inh,ELG1 repair inh,HT1080-NT tox
O=C1CCc2cc(S(=O)(=O)NCCC(=O)N3CCN(c4cccc(Cl)c4)CC3)ccc2N1,26µM*,?,10µM*,2,?,?
Cc1cccc(C(=O)N2CCc3cc(CNC(=O)CCc4ccccc4)ccc32)c1,15µM*,.,13µM*,.,.,.
COc1cc(NS(=O)(=O)c2ccc(C)cc2C)cc(OC)c1OC,6.5µM*,-39%,6.5µM*,24,10µM*,-27%
NS(=O)(=O)c1ccc(NC(=O)CN2CCCCC2)cc1,-12%,5%,1%,-3,18%,1%
O=C(/C=C/c1ccc(O)c(O)c1)O[C@@H]1C[C@@](O)(C(=O)O)C[C@H](O)[C@@H]1O,15%,.,-4%,.,.,.
O=C(NCCc1ccccc1)c1cccc2c(-c3cccnc3)coc12,-18%,6%,-25%,-15,.,?
CCn1c(=O)cc(SCC(=O)Nc2ccc(C)cn2)c2ccccc21,?,8%,29µM*,?,?,7%
Cc1cc(C(=O)OCC(=O)N(C)c2c(N)n(Cc3ccccc3)c(=O)[nH]c2=O)c(C)n1-c1ccccc1,?,-5%,-26%,-55*,-1%,-7%
Cc1ccc(CN2CCN(/N=C/c3cccs3)CC2)cc1,-17%,5%,-14%,14,5%,9%
COc1ccc(CCCN2CCC(CN3C(=S)NC[C@@H]3Cc3ccccc3)CC2)cc1OC,-1%,-1%,-14%,5,.,-3%
N=c1c2c3c(sc2ncn1Nc1ccccc1)CCC3,?,-5%,?,?,3%,-1%
CC(C)c1cnc2c(c1SCC(=O)Nc1ccc(OC(F)(F)F)cc1)c(=O)n(C)c(=O)n2C,9.2µM*,.,8.2µM*,.,.,.
O=C(O)/C(=C\c1ccccc1OC(F)F)Sc1nnc(-c2ccc(F)cc2)o1,21µM*,-23%,?,-24,?,0%
Cc1nccn1CCC(=O)NC1CCCc2c1cnn2-c1ccc(C(C)(C)C)cc1 (stereo not drawn),-66%,-25%,?,?,.,?
Cc1nc2nc(SCC(=O)NCCCN3CCCCC3)nn2c(C)c1Cc1ccccc1,1%,-1%,3%,-13,0%,2%
COc1ccc(CNn2c(C)nc3ccccc3c2=O)cc1,-27%,?,?,0,-21%,-27%
